The text below walks through data of PubChem BioAssay (NCATS).

Experiment [1] can be described thus: qHTS assay for small molecule antagonists of peroxisome proliferator-activated receptor delta signaling (AID 588535; active = well fitted inhibition curve with a large enough effect in the signal ratio, with a control signal flat, not every such curve was filed as active; the % refers to the signal ratio;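 for max response: cells co-treated with a PPAR-delta agonist as stimulator during compound exposure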). The settings on record: HEK293T PPARd-UAS-bla, beta-lactamase FRET ratio, 18 h; 460 nm channel. An outline of the steps: (§1)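 Reporter: UAS-bla under PPAR-delta response element, HEK293T host. Medium: 2% charcoal/dextran FBS. Dosing: titration, 18 hrs, 37 C. Detection: CCF4, 2 hrs RT, 405 ex/460 and 530 em.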

For experiment [2], the target named is Peroxisome proliferator-activated receptor delta (Homo sapiens) (UniProt Q03181). Described as above. In outline:
as §1

The target in experiment [3] is Peroxisome proliferator-activated receptor gamma (Homo sapiens) (UniProt P37231). The experiment in a line: qHTS assay for small molecule agonists of peroxisome proliferator-activated receptor gamma signaling (AID 588536; active = well fitted curve in the direction sought with a large enough effect in the signal ratio, with a control signal flat, not every such curve was filed as active; the % refers to the signal ratio;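 note: 0% = DMSO basal wells and 100% = rosiglitazone at 2 µM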). In outline: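 HEK293 UAS-bla reporter line, 1% charcoal/dextran FBS; titration, 16 h, 37 C; CCF4 loading 2 h RT; fluorescence 460/530 nm. Normalized to rosiglitazone 2 uM = 100%, DMSO = 0%.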
On the technique in general: qHTS replaces the single test concentration by a dilution series.

Experiment [4] can be described thus: qHTS assay for small molecule agonists of retinoid X receptor alpha signaling (AID 588544).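 For activation: 0% = DMSO basal wells and 100% = reference agonist.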 The following applies: HEK293T RXRa-UAS-bla, beta-lactamase reporter, 18 h; 530 nm emission.
In experiment [5] the target is Retinoic acid receptor RXR-alpha (Homo sapiens) (UniProt P19793). Described as above.
The target in experiment [6] is Thyroid hormone receptor beta (Homo sapiens) (UniProt P10828). Briefly: qHTS assay for small molecule agonists of thyroid hormone receptor beta signaling (AID 588545).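 Note: 0% = DMSO only and 100% = 10 nM T3.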 In outline: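 Efficacy and EC50 values derive from Hill fits of qHTS titration data, normalized to 10 nM T3 and DMSO-only wells. HEK 293 reporter cells were stimulated for 18 hrs at 37 C, with beta-lactamase activity measured by CCF4 fluorescence.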

Experiment [7] in a line: qHTS assay for small molecule antagonists of retinoid X receptor alpha signaling (AID 588546; active = well fitted inhibition curve with a large enough effect in the signal ratio, with a control signal flat, not every such curve was filed as active; the % refers to the signal ratio;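 note: cells stimulated with 9-cis-retinoic acid as agonist; % is set by controls: 0 for no effect and ±100 for the full control effect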). The settings on record: HEK293T RXRa-UAS-bla, beta-lactamase ratio, antagonist mode; measured here: W530 green channel, cytotoxicity proxy. An outline of the steps: (§2)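 Beta-lactamase reporter inhibition, read as CCF4 fluorescence ratio (ex 405, em 460/530 nm) after 2 h at RT. HEK293T UAS-bla cells, 2500/well, were stimulated with 9-cis-RA at 500 or 100 nM final alongside test compound for 18 h at 37 C.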

The target of experiment [8] is Retinoic acid receptor RXR-alpha (Homo sapiens) (UniProt P19793). The description is as above. The following applies: HEK293T RXRa-UAS-bla, beta-lactamase ratio, antagonist mode. In outline:
as §2

The target of experiment [9] is Thyroid hormone receptor beta (Homo sapiens) (UniProt P10828). The experiment in a line: qHTS assay for small molecule antagonists of thyroid hormone receptor beta signaling (AID 588547; active = well fitted inhibition curve with a large enough effect in the signal ratio, with a control signal flat, not every such curve was filed as active; the % refers to the signal ratio;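 note: cells stimulated with 0.4 nM T3 agonist during compound exposure; series mostly up to about 77 µM; % is set by controls: 0 for no effect and ±100 for the full control effect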). The settings on record: TR-UAS-bla HEK293, beta-lactamase ratio, antagonist mode, 18 h. In outline: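 TR-UAS-bla GripTite HEK293 cells in 2% charcoal/dextran FBS medium were preincubated 4 h at 37 C, given compound (0.59 nM to 92 uM) plus 0.4 nM T3 (final) for 18 h, then CCF4 for 2 h at RT; Hill fit gave IC50.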

Experiment [10] deals with Voltage-gated inwardly rectifying potassium channel KCNH2 (Homo sapiens) (UniProt Q12809). Briefly: qHTS Assay for Small Molecule Inhibitors of the Human hERG Channel Activity (AID 588834; active = well fitted inhibition curve with a large enough effect;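 note: top concentration of the series differs between compounds; % is set by controls: 0 for no effect and ±100 for the full control effect; lower thallium flux fluorescence means stronger hERG block; nearly all actives have a fitted effect of over 50% in size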). An outline of the steps: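 Blockade is seen as reduced FluxOR thallium-flux fluorescence in U2OS cells expressing hERG from a BacMam construct, in Opti-MEM with 2% FCS. Concentration-response data fitted to the Hill equation for AC50.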

Experiment [11] can be described thus: qHTS assay for small molecule agonists of the antioxidant response element (ARE) signaling pathway (AID 651741; active = well fitted activation curve with a large enough effect in the signal ratio; the % refers to the signal ratio; note: % of control where 0% means no effect). In outline: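 Compounds in DMSO are pinned onto HepG2 ARE-bla cells (2,000/well) that were preincubated 5 h; plates stay 16 h at 37 C, then beta-lactamase activity is detected with LiveBLAzer B/G substrate by fluorescence.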
Experiment [12] is described as follows: qHTS assay for small molecule activators of the p53 signaling pathway (AID 651743; active = well fitted activation curve with a large enough effect in the signal ratio, not every such curve was filed as active; the % refers to the signal ratio; note: series mostly up to about 92 µM; % of control where 0% means no effect). The following applies: HCT-116 p53RE-bla, beta-lactamase FRET ratio, 16 h; stronger effect = higher value. In outline: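 Cell-based beta-lactamase reporter (p53 response elements, HCT-116 background). After a 5-hour preincubation, cells received compound for 16 hours at 37 C; substrate development ran 2 hours at room temperature.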

Experiment [13] has as its target Peroxisome proliferator-activated receptor gamma (Homo sapiens) (UniProt P37231). Briefly: qHTS assay for small molecule antagonists of peroxisome proliferator-activated receptor gamma signaling (AID 588537; active = well fitted inhibition curve with a large enough effect in the signal ratio, with a control signal flat, not every such curve was filed as active; the % refers to the signal ratio;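 note: reporter cells co-stimulated with 50 nM rosiglitazone agonist during compound treatment; % of control where 0% means no effect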). In outline:
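We seeded GeneBLAzer HEK293 reporter cells at 3000 per well, allowed 6-6.5 h attachment at 37 C, then co-treated with test compound titrations and 50 nM rosiglitazone overnight (16 h). Inhibition was quantified from 460/530 nm emission ratios.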

The nature of experiment [14]: qHTS assay for small molecule activators of the nuclear factor-kappa B (NF-kB) signaling pathway (AID 651749; active = well fitted activation curve with a large enough effect in the signal ratio; the % refers to the signal ratio; note: series mostly up to about 77 µM; % of control where 0% means no effect). The settings on record: NF-kB-bla ME-180 cells, beta-lactamase FRET ratio, 16 h; stronger effect = higher value. An outline of the steps:
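Screening used 2,000 ME-180 reporter cells per well exposed to pinned compound (23 nL) or DMSO; after 16 hr at 37C, beta-lactamase expression under NF-kB control was assessed through FRET.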

The target of experiment [15] is Vitamin D3 receptor (Homo sapiens) (UniProt P11473). Briefly: qHTS assay for small molecule antagonists of vitamin D receptor signaling (AID 588541).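 Note: receptor activated by calcitriol during compound treatment; series mostly up to about 77 µM; % is set by controls: 0 for no effect and ±100 for the full control effect.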 In outline: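 VDR-UAS-bla HEK293T cells (2000/well, 2% charcoal-stripped FBS) were treated with titrated compounds plus 1-alpha,25-dihydroxyvitamin D3 (50 nM or 3 nM final) for 16 h at 37 C. CCF4 beta-lactamase fluorescence was read; Hill fits gave IC50.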

Experiment [16] has the same target. Briefly: qHTS assay for small molecule agonists of vitamin D receptor signaling (AID 588543).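 Note: 0% = DMSO basal and 100% = reference agonist control.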 In outline:
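Measured: β-lactamase reporter activity (CCF4, 405 nm excitation, 460/530 nm emission) in HEK293T VDR-UAS-bla cells after 16 h compound exposure at 37 °C. Normalization against 50 nM 1α,25-dihydroxyvitamin D3 and DMSO; Hill-fit EC50.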

Results filed as inconclusive are left out. Active and inactive are the calls of the source. Unless noted, calls come from the whole dose curve.

Chain of Retinoic acid receptor RXR-alpha (Homo sapiens) (P19793 whole entry, looked up): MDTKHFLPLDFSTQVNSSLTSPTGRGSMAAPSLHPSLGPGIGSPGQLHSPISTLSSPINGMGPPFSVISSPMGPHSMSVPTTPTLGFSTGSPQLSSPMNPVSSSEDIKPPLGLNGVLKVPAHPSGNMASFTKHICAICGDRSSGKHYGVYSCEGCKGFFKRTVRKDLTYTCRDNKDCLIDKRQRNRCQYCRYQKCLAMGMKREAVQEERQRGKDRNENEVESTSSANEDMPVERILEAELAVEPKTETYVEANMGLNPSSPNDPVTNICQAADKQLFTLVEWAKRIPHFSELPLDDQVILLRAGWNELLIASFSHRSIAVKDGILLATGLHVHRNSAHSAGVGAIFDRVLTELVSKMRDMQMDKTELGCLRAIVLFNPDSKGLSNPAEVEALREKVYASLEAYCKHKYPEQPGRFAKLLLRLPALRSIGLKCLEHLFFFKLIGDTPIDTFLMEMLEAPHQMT
Chain of Vitamin D3 receptor (Homo sapiens) (P11473 whole entry, looked up): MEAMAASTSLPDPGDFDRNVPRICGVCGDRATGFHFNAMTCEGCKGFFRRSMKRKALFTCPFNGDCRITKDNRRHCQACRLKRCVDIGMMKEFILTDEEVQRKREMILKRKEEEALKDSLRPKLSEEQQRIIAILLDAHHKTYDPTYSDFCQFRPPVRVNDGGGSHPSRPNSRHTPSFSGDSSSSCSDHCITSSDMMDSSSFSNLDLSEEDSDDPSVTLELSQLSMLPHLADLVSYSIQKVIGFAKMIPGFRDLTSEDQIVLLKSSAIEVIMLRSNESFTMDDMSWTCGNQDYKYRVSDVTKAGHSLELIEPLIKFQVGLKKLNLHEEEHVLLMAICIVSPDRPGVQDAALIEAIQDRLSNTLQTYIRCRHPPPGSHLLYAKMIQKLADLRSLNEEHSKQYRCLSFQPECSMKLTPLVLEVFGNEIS
Chain of Voltage-gated inwardly rectifying potassium channel KCNH2 (Homo sapiens) (Q12809 whole entry, looked up): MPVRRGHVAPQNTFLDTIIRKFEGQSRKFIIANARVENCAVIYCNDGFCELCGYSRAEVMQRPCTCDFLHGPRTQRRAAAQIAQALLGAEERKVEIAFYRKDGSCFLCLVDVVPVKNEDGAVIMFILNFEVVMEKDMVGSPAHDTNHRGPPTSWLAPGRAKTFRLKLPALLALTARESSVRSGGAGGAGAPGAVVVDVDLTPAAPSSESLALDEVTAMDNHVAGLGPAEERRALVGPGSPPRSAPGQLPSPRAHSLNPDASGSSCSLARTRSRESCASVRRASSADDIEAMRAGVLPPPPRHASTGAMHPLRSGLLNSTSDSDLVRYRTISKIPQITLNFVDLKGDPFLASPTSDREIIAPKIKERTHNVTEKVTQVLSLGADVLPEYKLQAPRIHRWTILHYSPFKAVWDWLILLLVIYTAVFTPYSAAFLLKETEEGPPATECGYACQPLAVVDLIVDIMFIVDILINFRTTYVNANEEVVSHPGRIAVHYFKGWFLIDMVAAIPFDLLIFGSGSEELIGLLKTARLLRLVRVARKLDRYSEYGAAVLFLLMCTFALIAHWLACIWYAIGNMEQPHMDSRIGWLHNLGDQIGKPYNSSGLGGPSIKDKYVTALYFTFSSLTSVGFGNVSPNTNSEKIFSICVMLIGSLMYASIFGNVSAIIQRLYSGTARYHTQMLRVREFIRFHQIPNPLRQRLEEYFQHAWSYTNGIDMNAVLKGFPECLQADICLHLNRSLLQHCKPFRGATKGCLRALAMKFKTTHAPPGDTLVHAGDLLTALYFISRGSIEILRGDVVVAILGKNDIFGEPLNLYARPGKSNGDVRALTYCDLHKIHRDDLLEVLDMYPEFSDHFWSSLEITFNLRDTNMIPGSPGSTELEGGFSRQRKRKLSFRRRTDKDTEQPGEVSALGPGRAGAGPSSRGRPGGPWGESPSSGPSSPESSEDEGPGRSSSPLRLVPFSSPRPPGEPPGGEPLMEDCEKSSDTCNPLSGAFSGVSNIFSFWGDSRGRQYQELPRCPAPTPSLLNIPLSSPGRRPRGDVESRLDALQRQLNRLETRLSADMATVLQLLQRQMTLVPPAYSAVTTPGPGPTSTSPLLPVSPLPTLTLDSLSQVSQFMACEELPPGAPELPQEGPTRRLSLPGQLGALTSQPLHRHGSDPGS
Chain of Peroxisome proliferator-activated receptor gamma (Homo sapiens) (P37231 whole entry, looked up): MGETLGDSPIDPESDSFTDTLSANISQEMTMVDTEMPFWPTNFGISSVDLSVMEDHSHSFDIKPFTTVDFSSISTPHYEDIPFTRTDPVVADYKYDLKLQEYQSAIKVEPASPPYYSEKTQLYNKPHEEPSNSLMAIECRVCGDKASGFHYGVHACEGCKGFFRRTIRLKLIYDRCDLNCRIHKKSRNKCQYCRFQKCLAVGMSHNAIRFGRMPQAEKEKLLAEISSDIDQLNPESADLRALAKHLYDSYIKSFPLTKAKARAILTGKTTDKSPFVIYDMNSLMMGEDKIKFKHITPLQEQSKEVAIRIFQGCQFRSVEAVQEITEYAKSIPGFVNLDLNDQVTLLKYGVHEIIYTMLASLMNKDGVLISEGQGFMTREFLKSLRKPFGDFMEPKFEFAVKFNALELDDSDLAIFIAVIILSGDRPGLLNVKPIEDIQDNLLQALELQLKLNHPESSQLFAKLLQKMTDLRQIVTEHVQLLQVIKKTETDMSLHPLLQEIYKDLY
Chain of Thyroid hormone receptor beta (Homo sapiens) (P10828 whole entry, looked up): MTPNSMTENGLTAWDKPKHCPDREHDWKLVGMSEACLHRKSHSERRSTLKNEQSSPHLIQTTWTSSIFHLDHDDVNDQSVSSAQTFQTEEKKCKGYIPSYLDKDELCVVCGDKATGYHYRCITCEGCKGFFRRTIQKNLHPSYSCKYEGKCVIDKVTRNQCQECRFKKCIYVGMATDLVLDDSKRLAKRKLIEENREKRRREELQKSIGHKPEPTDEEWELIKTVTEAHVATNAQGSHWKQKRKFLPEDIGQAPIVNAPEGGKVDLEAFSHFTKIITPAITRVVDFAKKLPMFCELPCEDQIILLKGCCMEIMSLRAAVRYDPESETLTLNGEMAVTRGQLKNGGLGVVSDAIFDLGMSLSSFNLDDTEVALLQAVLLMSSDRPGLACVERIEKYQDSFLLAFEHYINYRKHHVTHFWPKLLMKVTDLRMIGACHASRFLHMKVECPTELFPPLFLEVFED
Chain of Peroxisome proliferator-activated receptor delta (Homo sapiens) (Q03181 whole entry, looked up): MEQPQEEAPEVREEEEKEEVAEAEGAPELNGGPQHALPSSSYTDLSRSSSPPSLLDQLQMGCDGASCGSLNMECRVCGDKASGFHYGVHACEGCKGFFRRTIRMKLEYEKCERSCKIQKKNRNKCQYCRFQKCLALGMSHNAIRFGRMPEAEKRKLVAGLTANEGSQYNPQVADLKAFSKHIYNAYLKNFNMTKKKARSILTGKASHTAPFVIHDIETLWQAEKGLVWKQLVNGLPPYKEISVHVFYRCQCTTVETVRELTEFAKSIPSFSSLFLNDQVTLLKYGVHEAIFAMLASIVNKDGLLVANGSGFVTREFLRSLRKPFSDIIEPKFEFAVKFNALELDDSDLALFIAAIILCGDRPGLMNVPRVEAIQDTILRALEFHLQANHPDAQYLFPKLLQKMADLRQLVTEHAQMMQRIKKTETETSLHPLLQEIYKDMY

On to `NC(=O)NC(N)=O`, for which the max response in [1] was 34.3%; in [4] it was 6.09%; in [7], -1.82%; in [8], 66.5% (inactive). Besides, the Potency entry in [2], in [10] and in [11] was “inactive” throughout. In addition, the compound was called inactive in experiment [3], in experiment [5] and in experiment [6]. In addition, the activity change % (negative = inhibition) in experiment [9] was 9.23% (inactive). Besides, in experiment [12], the activation is -4.91% (inactive).

For the compound `NC(=O)c1ccccc1[N+](=O)[O-]`, the max response in [1] was -1.98%; in [4], -9.31%; in experiment [7], 3.46%; in experiment [8], 0.827% (inactive). Besides, the Potency result in experiment [2], in experiment [10] and in [11] was “inactive” in each case. Also, the outcome in [3], in experiment [13], in experiment [5] and in [6] was inactive. Moreover, in experiment [9], the activity change % (negative = inhibition) was 5.01% (inactive). Moreover, the activation in experiment [12] is -0.853% (inactive); in experiment [14] it was -0.661% (inactive).

As to `C=CCOC(=O)CCCCCCCC`, the outcome in experiment [3], in [13], in experiment [15], in [16] and in [6] was inactive. In addition, the max response in experiment [7] was -1.68%; in experiment [8], -5.32% (inactive). Besides, the activity change % (negative = inhibition) in experiment [9] is -0.411% (inactive). Further, the Potency entry in experiment [11] is “inactive”. Also, the activation in [12] was -2.19% (inactive).

As to `O=P(O)(OCc1ccccc1)OCc1ccccc1`, the outcome in experiment [3], in experiment [13], in experiment [15], in experiment [16], in [5] and in [6] was inactive. The values for the max response in [4], in experiment [7] and in [8] were 6.08%, -0.49% and -5.97% (inactive), respectively. The activity change % (negative = inhibition) in experiment [9] is 0.248% (inactive). Moreover, the Potency result in experiment [10] and in experiment [11] was “inactive” in each case. In experiment [12], the activation is -2.58% (inactive).

On to `CCCCC(CC)C(=O)O` (stereo not drawn), for which the max response in [1] is 18%; in experiment [4], 12.4%; in experiment [7], -3.23%; in [8], 4.48% (inactive). Also, the Potency result in [2], in experiment [10] and in experiment [11] was “inactive” each time. For the same compound, the compound was called inactive in experiment [3], in experiment [13], in experiment [5] and in experiment [6]. For the same compound, the activity change % (negative = inhibition) in experiment [9] was -2.96% (inactive).

On to `[O-]/[N+](=N\O)c1ccccc1`, for which the compound was called inactive in experiment [3], in experiment [15], in experiment [16] and in experiment [6]. Also, in experiment [10], the Potency result was “inactive”. Besides, the activation in experiment [12] is -2.28% (inactive).

Consider `COC(=O)CC#N`, for which the outcome in experiment [3], in [13], in [15], in [16] and in [5] was inactive. Also, the max response in [4] is -7.46%; in experiment [7], -3.78%; in experiment [8], -0.774% (inactive). The activity change % (negative = inhibition) in experiment [9] was 2.83% (inactive). Besides, the Potency result in [10] and in experiment [11] was “inactive” each time. Moreover, the activation in [12] was -2.67% (inactive); in experiment [14], -0.54% (inactive).

As for `ClC/C=C/CCl`, the compound was called inactive in experiment [3], in [13], in experiment [5] and in experiment [6]. Moreover, the max response in experiment [4] was -8.83%; in [7] it was -5.15%; in experiment [8] it was 0.33% (inactive). Moreover, the activity change % (negative = inhibition) in experiment [9] is 19.3% (inactive). Also, the Potency result in experiment [10] was “inactive”. For the same compound, the activation in experiment [12] is -2.54% (inactive).

On to `OCCO`, for which the result in experiment [3], in experiment [15], in experiment [16], in [5] and in experiment [6] was inactive. For the same compound, the max response in [4] was 7.28%; in [7] it was 0.506%; in experiment [8], 11.2% (inactive). Besides, the activity change % (negative = inhibition) in [9] was 21% (inactive). The Potency result in [10] and in [11] was “inactive” throughout. The activation in experiment [12] is -3.22% (inactive); in experiment [14], -0.33% (inactive).

Take `CCCCCCCCN`: the max response was 13.3% in [1], -7.59% in experiment [4], 2.38% in experiment [7] and 13.9% (inactive) in experiment [8]. Also, the Potency entry in experiment [2], in experiment [10] and in [11] was “inactive” throughout. Moreover, the compound was classed as inactive in [3], in experiment [13], in experiment [15], in experiment [5] and in [6]. Moreover, in [9], the activity change % (negative = inhibition) is 5.95% (inactive). The activation in experiment [12] was -1.65% (inactive); in experiment [14], -1.11% (inactive).
